Source: PubChem
Rows were chosen to be rich in hits. Some 8% of all compounds tested hit in one or more screens of this group.
HT1080-NT tox = kills 2HG-producing HT-1080-NT fibrosarcoma cells | HT-1080-NT fibrosarcoma viability, CellTiter-Glo ATP luminescence, 48 h | Potency, µM (doses to about 46.1 µM), inactives show at the top dose activity, negative = less viability, most hits filed as cytotoxic | 360,000 compounds, 1.6% hits;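 further: NT is the 2HG producing partner of a matched IDH1 knockdown line; 0% = DMSO-treated cells and -100% = media-only wells without cells; nearly all actives have a fitted effect of over 55% in size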
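Toxicity toward the 2HG-producing NT line was scored as %Activity, normalised to DMSO and no-cell wells, from CellTiter-Glo luminescence after 48 hours' treatment.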
HT1080 IDH1KD tx = toxicity to HT-1080 IDH1 knockdown cells (counter line). Potency, µM (highest dose often 46.1 µM), without a hit: at the top dose activity, negative = toxicity, actives largely listed as cytotoxic. HT-1080 IDH1 knockdown viability, ATP luminescence, 48 h. AID 686971. 360,000 compounds, 2% hits;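 further: 0% = DMSO wells and -100% = cell-free medium wells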
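CellTiter-Glo luminescence after 48 h compound exposure at 37 degrees C of IDH1-knockdown HT-1080 cells in 5% FBS RPMI. %Activity scaled between DMSO wells and cell-free media wells, with curves fitted and assigned curve classes.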
KB-3-1 tox = KB-3-1 parental cell cytotoxicity. KB-3-1 viability, CellTiter-Glo ATP luminescence, 72 h. Potency, µM (doses to about 46.1 µM), hits mostly cytotoxic. 400,000 compounds, 1.4% hits. AID 1347075; further: on the % scale 0 is the no-effect control and ±100 the full control effect; nearly all actives have a fitted effect of over 60% in size
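Cells are dispensed, compounds pinned in, plates held at 37 °C for 72 h, then CellTiter-Glo is added and luminescence read after 10 minutes. Cell line: parental KB-3-1 in phenol-red-free DMEM, 10% FBS.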
MCF10A rereplic = inducers of DNA re-replication in MCF 10A breast cells | MCF 10A DNA re-replication, Hoechst nuclear intensity, 48 h | Potency, µM (titrated, usually from 46.1 µM), for inactives: top-dose activity, positive = re-replication, most hits filed as activators | 350,000 compounds, 2.9% hits | AID 624296; further: % of control where 0% means no effect; nearly all actives have a fitted effect of over 50% in size
KB-V1 cytotox = KB-V1 MDR subline cytotoxicity; KB-V1 MDR cells viability, CellTiter-Glo, 72 h; Potency, µM (titrated, usually from 46.1 µM), actives largely listed as cytotoxic; 400,000 compounds, 3.4% hits; further: on the % scale 0 is the no-effect control and ±100 the full control effect; nearly all actives have a fitted effect of over 60% in size
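Cytotoxicity toward P-gp-expressing KB-V1 cells was determined as loss of CellTiter-Glo luminescence after 72 h at 37 degrees C. Compounds were tested in quantitative HTS format across a concentration range, with curves fitted to normalized data.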
SW480 rerep = DNA re-replication induction in SW480 cells; SW480 DNA re-replication, Hoechst DNA content imaging, 48 h; Potency, µM (highest dose often 46.1 µM), inactives show at the top dose re-replication activation, actives largely listed as activators; 340,000 compounds, 1.8% hits; further: % of control where 0% means no effect; nearly all actives have a fitted effect of over 55% in size
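250 cells/well; 23 nL cpd via pin tool; 48 hr, 37 C, 5% CO2; Hoechst 40 min; imager read of total nuclear intensity, ex 405/em 500-530 nm.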
* marks the source's active call; other numbers are inactive results; i = inactive; ? = inconclusive; nt = no result given. The call rests on the fitted dose curve; in most records, active means well fitted curve in the direction sought with a large enough effect; inconclusive means small, poorly fitted or top-dose-only effect, or another doubt; inactive means no such curve, though single readings can be large; an effect the other way counts as inactive or inconclusive. Potency means the concentration at half of the fitted maximal effect.

SMILES	HT1080-NT tox	HT1080 IDH1KD tx	KB-3-1 tox	MCF10A rereplic	KB-V1 cytotox	SW480 rerep
CC1=C(C(=O)N(C)C)C(c2ccc(N3CCOCC3)cc2)NC(=O)N1 (centres undefined)	3%	9%	i	0.92µM*	i	18µM*
COC(=O)c1ccc(C2c3c(oc4ccccc4c3=O)C(=O)N2c2nc(C)c(C(=O)OC)s2)cc1 (centres undefined)	nt	nt	i	nt	i	nt
O=C(NCc1ccccc1)C1CCN(S(=O)(=O)c2ccc3c(c2)CCCN3C(=O)C2CCC2)CC1	nt	nt	i	nt	i	nt
COc1ccccc1-n1c2nc3ccccc3nc2c2c(=O)n(-c3cc(C)cc(C)c3)cnc21	6%	-1%	i	23µM*	?	?
NC1=NC(=O)/C(=C\c2ccc(-c3ccc(Cl)cc3)o2)S1	-26%	-27%	i	7.3µM*	?	?
O=C(NCCn1cc(SCc2cccc(F)c2)c2ccccc21)c1cccc(C(F)(F)F)c1	nt	nt	i	nt	21µM*	nt
CCOC(=O)c1noc2nc(C)n(CC(=O)Nc3ccc(OC)c(Cl)c3)c(=O)c12	nt	nt	i	nt	i	nt
CC(C)(O)C#Cc1ccc(C(=O)N2CCN(c3ccccc3)CC2)cc1	1%	3%	i	?	i	3.3µM*
FC(F)(F)c1ccccc1N/N=C/c1cccnc1	4%	-5%	?	10%	i	-1%
CCOC(=O)c1c(NC(=O)CSc2nnnn2-c2ccc3c(c2)OCCO3)sc(C)c1C	0%	20%	i	18µM*	?	30%
CCOc1ccc(C(O)(CCC(C)C)C(CN2CCOCC2)c2ccccc2)cc1 (centres undefined)	?	18µM*	i	?	?	23µM*
CC(C)=CCC[C@](C)(O)C1CC=C(C)CC1 (some centres undefined)	nt	nt	nt	7%	nt	0%
CC1CCCN(S(=O)(=O)c2cc3c4c(c2)CC(=O)N4CCC3)C1 (centres undefined)	nt	nt	i	nt	i	nt
CCC(=O)Nc1cccc(C2=NN(c3ccccc3)C(c3ccc(OC)cc3)C2)c1 (centres undefined)	-20%	-6%	i	?	i	18µM*
C(=C\c1ccccc1)/CN1CCN(C(CCc2ccccc2)c2nnnn2-c2ccc3c(c2)OCCO3)CC1 (centres undefined)	?	?	i	nt	i	nt
Cc1cc(N/N=C/c2ccccc2[N+](=O)[O-])nc(-n2nc(C)cc2C)n1	?	-28%	?	7%	?	23%
Cc1cccc(OCC(=O)Nc2c(C(=O)N3CCN(c4ccccc4)CC3)oc3ccccc23)c1	nt	nt	i	nt	i	nt
Cc1cc(NC(=O)Cn2cnc3sc(C)c(-c4ccccc4)c3c2=O)no1	-7%	-15%	i	?	21µM*	-3%
O=C(NCCN1CCCC1)c1ccccc1Cl	-6%	6%	i	-2%	i	-13%
COc1ccccc1Cc1c(-c2ccc(Cl)cc2)nc2c(C)cc(Br)cn12	?	?	16µM*	nt	?	nt
CC(NCc1ccc(F)cc1)C(=O)Nc1cc(S(=O)(=O)N2CCCCC2)ccc1Cl (centres undefined)	0%	-14%	?	?	16µM*	?
Cc1onc(C(=O)N2CCN(C(c3ccccc3)c3ccccc3)CC2)c1[N+](=O)[O-]	6%	-9%	i	4%	i	4.1µM*
CN(C)c1ccc(C(CNC(=O)c2ccc(C(C)(C)C)cc2)N2CCOCC2)cc1 (centres undefined)	nt	nt	i	nt	i	nt
CCCC1=NN2C(=N)/C(=C\c3cc(C)n(-c4cccc(C)c4)c3C)C(=O)N=C2S1	0%	-14%	i	?	i	-3%
Clc1ccc2oc(-c3cccnc3NCc3ccccc3)nc2c1	-1%	-3%	i	16µM*	i	?
SMILES	HT1080-NT tox	HT1080 IDH1KD tx	KB-3-1 tox	MCF10A rereplic	KB-V1 cytotox	SW480 rerep
CCOc1ccc(NC(=O)CC2C(=O)N(c3ccccc3)C(=O)N2C2CCCC2)cc1 (centres undefined)	nt	nt	i	nt	i	nt
COc1cc(/C=C(\C#N)C(N)=O)ccc1OCc1c(C)no[n+]1[O-]	0%	1%	i	1%	?	-24%
CC1(C(=O)Nc2ccc(Cl)c(C(F)(F)F)c2)Cc2c(-c3cccc(C(N)=O)c3)ccnc2O1 (centres undefined)	23µM*	?	i	nt	?	nt
COc1ccccc1Cc1c(C2CCCCC2)nc2ccc(Cl)cn12	?	?	?	nt	i	nt
COC(=O)c1c(NC(=O)c2ccc(C)c(S(=O)(=O)Nc3ccccc3C)c2)sc2c1CCCC2	6%	10%	i	?	23µM*	0%
c1ccc(-c2nnc(-c3ccco3)n2-c2ccccc2)cc1	14%	1%	i	?	18µM*	1%
COc1ccc(N2C(=O)CSC23C(=O)N(Cc2ccccc2F)c2ccccc23)cc1Cl (centres undefined)	nt	nt	?	nt	18µM*	nt
CC(=O)c1ccc(/C=C/c2nc3ccccc3n2C)o1	-13%	-11%	i	18µM*	i	?
CCOC(=O)c1c(C)n(-c2ccc(C)cc2)c2ccc(OCC(O)CNCCCO)cc12 (centres undefined)	?	23µM*	i	?	?	2%
CC(C)(C)c1ccc(-c2nc(-c3ccncc3)no2)cc1	-4%	?	?	?	16µM*	0%
Cc1sc(NC(=O)c2ccc(F)cc2)c(CN2CCCCCC2)c1C	-2%	-8%	i	13%	?	14%
C=CC(=O)O	nt	nt	nt	9%	nt	-5%
Cn1c(Cc2ccc3c(c2)OCO3)nnc1SCC(=O)N1CCc2ccccc2C1	0%	-14%	i	-7%	16µM*	-2%
CSc1cccc(NC(=S)NC(=O)CCc2ccccc2)c1	-17%	-20%	?	16µM*	?	?
Cc1ccc(-c2nnc(SCC(=O)Nc3ccccc3F)o2)cc1	13µM*	21µM*	5.2µM*	-3%	8.2µM*	-6%
COc1cccc(C2CC(c3c(-c4ccccc4)c4cc(Cl)ccc4[nH]c3=O)=NN2S(C)(=O)=O)c1OC (centres undefined)	?	18µM*	?	?	?	?
CCCCOc1ccc(Cn2c(=O)sc3ccccc32)cc1OC	nt	nt	i	nt	?	nt
CC(C)CN(C(=O)COC(=O)CSc1ccccc1F)c1c(N)n(Cc2ccccc2)c(=O)[nH]c1=O	-1%	2%	i	0%	?	-5%
